Data reported in the supplement of paper PMC8728848.
The entries come from a sample that favours the strongest signals as a whole.

Columns and labels:
Assay in all cases: glycan array binding signal (z-score within array); higher = stronger binding
Conditions in all cases: glycan notation: IUPAC condensed, linker removed
[1] = target: Fuc(a1-2)Gal(b1-3)GalNAc(a1-3)[Fuc(a1-2)]Gal(b1-4)Glc
Summary of the method: (§1)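 The Consortium for Functional Glycomics database supplied 3228 glycan arrays, of which those lacking an available protein sequence were dropped. The binding signal, a within-array Z-score, was averaged across arrays of the same protein sequence and across linkers. Negative scores can be read as non-binding.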

[2] = target: Fuc(a1-2)Gal(b1-3)GlcNAc(b1-3)[Fuc(a1-2)Gal(b1-3)GlcNAc(b1-6)]GalNAc
Summary of the method: as §1

[3] = target: Fuc(a1-2)Gal(b1-4)Fuc(a1-3)]GlcNAc(b1-2)Man(a1-3)[Fuc(a1-2)Gal(b1-4)[Fuc(a1-3)]GlcNAc(b1-2)Man(a1-6)]Man(b1-4)GlcNAc(b1-4)GlcNAc
Summary of the method: as §1

[4] = target: Fuc(a1-2)Gal(b1-4)GlcNAc(b1-2)Man(a1-3)[Fuc(a1-2)Gal(b1-4)GlcNAc(b1-2)Man(a1-6)]Man(b1-4)GlcNAc(b1-4)GlcNAc
Summary of the method: as §1

[5] = target: Fuc(a1-2)Gal(b1-4)GlcNAc(b1-2)Man(a1-3)[Fuc(a1-2)Gal(b1-4)GlcNAc(b1-2)Man(a1-6)]Man(b1-4)GlcNAc(b1-4)[Fuc(a1-6)]GlcNAc
Summary of the method: as §1

[6] = target: Fuc(a1-2)Gal(b1-4)GlcNAc(b1-3)Gal(b1-4)GlcNAc(b1-2)Man(a1-3)[Fuc(a1-2)Gal(b1-4)GlcNAc(b1-3)Gal(b1-4)GlcNAc(b1-2)Man(a1-6)]Man(b1-4)GlcNAc(b1-4)GlcNAc
Summary of the method: as §1

[7] = target: Fuc(a1-2)Gal(b1-4)GlcNAc(b1-6)GalNAc
Summary of the method: as §1

[8] = target: Fuc(a1-2)[Gal(a1-4)]Gal(b1-4)GlcNAc
Summary of the method: as §1

[9] = target: Fuc(a1-2)[GalNAc(a1-3)]Gal(b1-3)GlcNAc
Summary of the method: as §1

[10] = target: Fuc(a1-2)[GalNAc(a1-3)]Gal(b1-4)[Fuc(a1-3)]GlcNAc
Summary of the method: as §1

[11] = target: Fuc(a1-2)[GalNAc(a1-4)]Gal(b1-4)GlcNAc
Summary of the method: as §1

Fuc(b1-3)GlcNAc = target: Fuc(b1-3)GlcNAc
Summary of the method: as §1

[12] = target: Gal(a1-3)Gal(b1-3)GlcNAc(b1-3)GalNAc
Summary of the method: as §1

Gal(a1-3)Gal(b1-4)Glc = target: Gal(a1-3)Gal(b1-4)Glc
Summary of the method: as §1

Gal(a1-3)GalNAc = target: Gal(a1-3)GalNAc
Summary of the method: as §1

Gal(b1-3)GalNAc(b1-3)Gal = target: Gal(b1-3)GalNAc(b1-3)Gal
Summary of the method: as §1

[13] = target: Gal(b1-3)[Fuc(a1-4)]GlcNAc(b1-6)GalNAc
Summary of the method: as §1

[14] = target: Gal(b1-3)[GlcNAc(b1-6)]GalNAc
Summary of the method: as §1

Gal(b1-4)GlcNAc = target: Gal(b1-4)GlcNAc
Summary of the method: as §1

[15] = target: Gal(b1-4)GlcNAc(b1-2)Man(a1-3)[Gal(b1-4)GlcNAc(b1-2)Man(a1-6)][Gal(b1-4)GlcNAc(b1-4)]Man(b1-4)GlcNAc(b1-4)[Fuc(a1-6)]GlcNAc
Summary of the method: as §1

[16] = target: Gal(b1-4)GlcNAc(b1-3)Gal(b1-4)GlcNAc(b1-3)Gal(b1-4)GlcNAc(b1-2)Man(a1-3)[Gal(b1-4)GlcNAc(b1-3)Gal(b1-4)GlcNAc(b1-3)Gal(b1-4)GlcNAc(b1-2)Man(a1-6)]Man(b1-4)GlcNAc(b1-4)[Fuc(a1-6)]GlcNAc
Summary of the method: as §1

[17] = target: Gal(b1-4)GlcNAc(b1-3)Gal(b1-4)GlcNAc(b1-3)Gal(b1-4)GlcNAc(b1-3)Gal(b1-4)GlcNAc(b1-2)Man(a1-3)[Gal(b1-4)GlcNAc(b1-3)Gal(b1-4)GlcNAc(b1-3)Gal(b1-4)GlcNAc(b1-3)Gal(b1-4)GlcNAc(b1-2)Man(a1-6)]Man(b1-4)GlcNAc(b1-4)GlcNAc
Summary of the method: as §1

[18] = target: Gal(b1-4)GlcNAc(b1-3)Gal(b1-4)GlcNAc(b1-3)Gal(b1-4)GlcNAc(b1-3)Gal(b1-4)GlcNAc(b1-2)Man(a1-3)[Gal(b1-4)GlcNAc(b1-3)Gal(b1-4)GlcNAc(b1-3)Gal(b1-4)GlcNAc(b1-3)Gal(b1-4)GlcNAc(b1-2)Man(a1-6)]Man(b1-4)GlcNAc(b1-4)[Fuc(a1-6)]GlcNAc
Summary of the method: as §1

[19] = target: Gal(b1-4)GlcNAc(b1-3)Gal(b1-4)GlcNAc(b1-3)Gal(b1-4)GlcNAc(b1-3)Gal(b1-4)GlcNAc(b1-2)[Gal(b1-4)GlcNAc(b1-3)Gal(b1-4)GlcNAc(b1-3)Gal(b1-4)GlcNAc(b1-3)Gal(b1-4)GlcNAc(b1-6)]Man(a1-6)[Gal(b1-4)GlcNAc(b1-3)Gal(b1-4)GlcNAc(b1-3)Gal(b1-4)GlcNAc(b1-3)Gal(b1-4)GlcNAc(b1-2)Man(a1-3)]Man(b1-4)GlcNAc(b1-4)[Fuc(a1-6)]GlcNAc
Summary of the method: as §1

[20] = target: Gal(b1-4)GlcNAc(b1-3)Gal(b1-4)GlcNAc(b1-3)Gal(b1-4)GlcNAc(b1-3)Gal(b1-4)GlcNAc(b1-3)Gal(b1-4)GlcNAc(b1-2)Man(a1-3)[Gal(b1-4)GlcNAc(b1-3)Gal(b1-4)GlcNAc(b1-3)Gal(b1-4)GlcNAc(b1-3)Gal(b1-4)GlcNAc(b1-3)Gal(b1-4)GlcNAc(b1-2)Man(a1-6)]Man(b1-4)GlcNAc(b1-4)GlcNAc
Summary of the method: as §1

B1: DrGal3 (Danio rerio) (protein)
chain: MDLSDALDAPPQQNNQQAGGPVWPGQPANPVWPGQPANPTWPGQPNQPAWPGQPNQQWPGQPGQPTAPGWPGPAPQTGPYGAPGQAPQVLTVPLDFPLQNGAYNKMLITINGEVKPNAKQFTVNLRRGNDIAFHINPRFSEGGKPVIVRNSMIGNNWGREERELPSFPFVPGKPFEMKILITDTEYKVAVNKSHLLEFKHRVFELNQITGLSIYNDVTLSTVNVETLQ
glycan array binding signal (z-score) [1]: -0.254 | glycan array binding signal (z-score) [2]: -0.164 | glycan array binding signal (z-score) [3]: -0.125 | glycan array binding signal (z-score) [4]: -0.218 | glycan array binding signal (z-score) [5]: -0.209 | glycan array binding signal (z-score) [6]: 1.52 | glycan array binding signal (z-score) [7]: -0.25 | glycan array binding signal (z-score) [8]: -0.087 | glycan array binding signal (z-score) [9]: -0.212 | glycan array binding signal (z-score) [10]: -0.206 | glycan array binding signal (z-score) [11]: -0.233 | glycan array binding signal (z-score) (Fuc(b1-3)GlcNAc): -0.277 | glycan array binding signal (z-score) [12]: -0.287 | glycan array binding signal (z-score) (Gal(a1-3)Gal(b1-4)Glc): -0.233 | glycan array binding signal (z-score) (Gal(a1-3)GalNAc): -0.007 | glycan array binding signal (z-score) (Gal(b1-3)GalNAc(b1-3)Gal): -0.183 | glycan array binding signal (z-score) [13]: -0.208 | glycan array binding signal (z-score) [14]: -0.231 | glycan array binding signal (z-score) (Gal(b1-4)GlcNAc): -0.237 | glycan array binding signal (z-score) [15]: -0.247 | glycan array binding signal (z-score) [16]: 4.37 | glycan array binding signal (z-score) [17]: 4.2 | glycan array binding signal (z-score) [18]: 5.59 | glycan array binding signal (z-score) [19]: 4.6 | glycan array binding signal (z-score) [20]: 6.65
